High-throughput results as filed in PubChem.
LDHA inh: qHTS assay for inhibitors of human lactate dehydrogenase | purified LDHA, NADH/diaphorase-resazurin fluorescence; hits give low values | activity change, % (values are at about 110 or 230 µM) | actives 0.15% (n = 480,000) | AID 1347041, 2019; in the data active means activity change below about -30%; inconclusive means mostly about -25% to -30%;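 further: plate controls were DMSO wells for no effect and wells without enzyme for full effect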
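Resorufin fluorescence (ex540/em590), read at 0 and 20 min after diaphorase/resazurin addition, reports the NADH left after a 5 min room-temperature reaction of 2 nM human LDH5 with 0.06 mM NADH and 0.2 mM pyruvate.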
PI5P4K alpha inh: qHTS for Inhibitors of phosphatidylinositol 5-phosphate 4-kinase (PI5P4K) | Phosphatidylinositol 5-phosphate 4-kinase type-2 alpha (Homo sapiens), P48426 | PI5P4Kalpha enzyme, ADP-Glo luminescence, 60 min; hits give low values | max response, % | actives 1.2% (n = 330,000); active means max response of -50% or lower; inconclusive means between -30% and -50%; inactive means -30% or higher; further: value at the top dose of about 77 µM; on the % scale 0 is the no-effect control and ±100 the full control effect
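Compounds were pin-transferred onto PI5P4Kalpha and substrate in HEPES pH 7.4 buffer with EGTA, CHAPS and 5% DMSO. ATP (5 microM final) started the reaction, which ran 60 minutes at room temperature before ADP-Glo detection.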
D3 ag: qHTS of D3 Dopamine Receptor Agonist: qHTS; D(3) dopamine receptor (Homo sapiens), P35462; max activation, %; D3R DiscoveRx beta-arrestin cells, luminescence, 90 min; actives 0.58% (n = 410,000); in the data active means max activation above about 30%; further: 0% is about no effect
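Cells at 1500/well, incubated overnight, then treated with pinned compounds (dopamine as control) for 90 min at 37 degrees C. DiscoveRx reagent added for 30 - 60 minutes at room temperature; luminescence read.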
PI4K2A block: qHTS for small molecular inhibitors of PI4K2A. purified PI4K2A, ADP-Glo luminescence, 1 h; hits give low values. activity change, negative = inhibition, % at 76.9 µM. actives 0.13% (n = 420,000); in the data active means activity change below about -50%; inconclusive means mostly about -30% to -49%;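 further: -100% = wells without enzyme as full effect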
Target sequence (Q9BTU6 whole entry, looked up): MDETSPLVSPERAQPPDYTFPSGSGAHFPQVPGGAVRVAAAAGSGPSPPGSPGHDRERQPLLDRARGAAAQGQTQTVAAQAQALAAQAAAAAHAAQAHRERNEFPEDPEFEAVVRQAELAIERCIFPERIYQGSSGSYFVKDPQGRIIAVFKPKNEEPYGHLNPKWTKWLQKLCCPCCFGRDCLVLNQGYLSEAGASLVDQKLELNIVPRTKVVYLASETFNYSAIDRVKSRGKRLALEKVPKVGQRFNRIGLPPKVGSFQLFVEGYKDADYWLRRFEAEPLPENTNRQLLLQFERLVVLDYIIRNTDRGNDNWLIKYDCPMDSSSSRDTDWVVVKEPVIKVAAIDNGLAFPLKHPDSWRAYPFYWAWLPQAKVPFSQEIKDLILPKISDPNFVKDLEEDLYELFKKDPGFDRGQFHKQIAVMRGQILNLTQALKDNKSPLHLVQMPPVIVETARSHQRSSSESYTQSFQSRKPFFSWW
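In this quantitative HTS, ADP production by PI4K2A was quantified luminescently after 1 h at ambient temperature; 100 microM adenosine served as plate-quality control.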
D3 antag: qHTS of D3 Dopamine Receptor Antagonist: qHTS; D(3) dopamine receptor (Homo sapiens), P35462; D3R cells, DiscoveRx beta-arrestin luminescence, antagonist mode; hits give low values; max response, negative = inhibition, %; actives 2.5% (n = 360,000); in the data active means max response below about -50%; inconclusive means no clear call, values can overlap the other calls; further: on the % scale 0 is the no-effect control and ±100 the full control effect
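Cells plated overnight at 1500 cells/well, then exposed to library compounds with dopamine controls for 90 minutes at 37 degrees C. DiscoveRx reagent added for 30–60 minutes at room temperature; luminescence read, quantitative HTS format.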
The depositor's hits bear a star. Shown are actives, neighbours in structure and some others; about 3.3% of the full set was active somewhere.

How did COc1cc(C=O)ccc1OCCCCOc1ccc(Cl)cc1Br do in these assays?
LDHA inh: -7.1

How did COc1ccc(C2/C(=C(/O)c3ccccc3)C(=O)C(=O)N2CCN2CCOCC2)c(OC)c1 (configuration not stated) do in these assays?
LDHA inh: 7.2; PI5P4K alpha inh: 3.4; D3 ag: -0.4; PI4K2A block: 6.1; D3 antag: -56.5*

What do the screens show for `CCCC[n+]1c2ccccc2cc2ccccc21`?
LDHA inh: 2.9; PI5P4K alpha inh: inconclusive; D3 ag: 1.7; PI4K2A block: 25.3; D3 antag: -93.7*

Results for O=C(c1ccc(C2SCCS2)cc1)N1CCN(S(=O)(=O)c2ccc(F)cc2)CC1 ?
LDHA inh: 2.7

Results for CCn1cc(CN2CCC(C(=O)Nc3ccc(Oc4ccccc4F)cc3)CC2)c(C)n1 ?
LDHA inh: -3.7; PI5P4K alpha inh: -7.4; D3 ag: -12.3; PI4K2A block: 1.6; D3 antag: inconclusive

What do the screens show for `CC(=O)Nc1ccc2c(c1)Cc1cc(N3C(=O)C=CC3=O)ccc1-2`?
LDHA inh: -8.6; PI5P4K alpha inh: inconclusive; D3 ag: -6.9; PI4K2A block: 3.4; D3 antag: -64.1*

What do the screens show for `COc1cccc(/C=C/C(=O)c2c(O)cc(C)oc2=O)c1O`?
LDHA inh: 10.3; PI5P4K alpha inh: -0.1; D3 ag: 0.6; PI4K2A block: -3.9; D3 antag: -74.2*

Results for NC(=O)C1CCN(C(=O)C2CC(c3cccc(F)c3)=NO2)CC1 (configuration not stated) ?
LDHA inh: -5.9

What do the screens show for `Cc1ccc2c(CN3CCc4ccccc43)cc(=O)oc2c1`?
LDHA inh: -0.8

What do the screens show for `CCOc1ccc(/C(O)=C2\C(=O)C(=O)N(CCN(C)C)C2c2cccc(OC)c2OC)cc1Cl` (configuration not stated)?
LDHA inh: -5.0; PI5P4K alpha inh: -12.1; D3 ag: -1.1; PI4K2A block: 4.3; D3 antag: -56.3*

What do the screens show for `Cc1noc(-c2cc3cc(Br)ccc3o2)n1`?
LDHA inh: -1.1

How did COc1ccccc1NC(=O)c1cc(=O)c2c(C)cc(C)cc2o1 do in these assays?
LDHA inh: -4.3

Results for CS/C(=C\[N+](=O)[O-])Nc1ccc(Cl)cc1 ?
LDHA inh: -0.1; PI5P4K alpha inh: 5.2; D3 ag: -16.3; PI4K2A block: -14.4; D3 antag: -83.7*

How did Cn1c(=O)c2ccccc2n(CC(=O)NC2CCCCC2)c1=O do in these assays?
LDHA inh: -3.0; PI5P4K alpha inh: -0.9; D3 ag: -8.0; PI4K2A block: 1.4; D3 antag: -4.5

How did N#C/C(=C\c1cn[nH]c1-c1ccccc1)c1nc(-c2ccccc2)cs1 do in these assays?
LDHA inh: 2.6

What do the screens show for `Fc1ccc(-n2cc(CNCCc3cccnc3)c(-c3ccccc3Cl)n2)cc1`?
LDHA inh: -4.6; PI5P4K alpha inh: -0.8; D3 ag: -4.2; PI4K2A block: 3.6; D3 antag: -69.9*

How did CC(NC(=O)c1cccc(N(C)C)c1)c1ccc(Cl)s1 (configuration not stated) do in these assays?
LDHA inh: 5.8

What do the screens show for `CCN1CCCC(NC(=O)c2cc([N+](=O)[O-])ccc2OC)C1` (configuration not stated)?
LDHA inh: -1.4; PI5P4K alpha inh: 2.2; D3 ag: -25.6; PI4K2A block: 0.6; D3 antag: -59.6*

How did CNc1cc([N+](=O)[O-])ccc1N/C=C/C(=O)c1ccc2c(c1)OCO2 do in these assays?
LDHA inh: 3.9; PI5P4K alpha inh: 2.8; D3 ag: -22.8; PI4K2A block: -3.2; D3 antag: -50.3*

What do the screens show for `CSCCC(NC(=O)c1cccc(S(=O)(=O)N2CCN(C(C)=O)CC2)c1)c1nc2ccccc2[nH]1` (configuration not stated)?
LDHA inh: -3.5; PI5P4K alpha inh: 3.6; D3 ag: 6.7; PI4K2A block: -8.9; D3 antag: 0.0

What do the screens show for `O=S(=O)(c1ccc(Cl)cc1)N1CCN(Cc2c[nH]c3ccccc23)CC1`?
LDHA inh: 0.0; PI5P4K alpha inh: 1.7; D3 ag: 6.0; PI4K2A block: 2.7; D3 antag: 0.4

How did Cc1ccc(SCc2cc(=O)c3c(=O)n(-c4ccccc4)[nH]c3[nH]2)cc1 do in these assays?
LDHA inh: 0.1; PI5P4K alpha inh: -61.8*; D3 ag: -1.3; PI4K2A block: -9.9; D3 antag: -9.3

How did COc1c(F)c(F)c(C(=O)Nc2ccc3oc(-c4ccncc4)nc3c2)c(F)c1F do in these assays?
LDHA inh: -5.8; PI5P4K alpha inh: -22.5; D3 ag: 7.3; PI4K2A block: -7.9; D3 antag: 15.4

Results for CCC1Nc2ncnc(N3CCc4ccccc4C3)c2N(Cc2ccc(Br)cc2)C1=O (configuration not stated) ?
LDHA inh: -6.5; PI5P4K alpha inh: 2.8; D3 ag: -23.0; PI4K2A block: 0.5; D3 antag: -83.8*
